Only some compounds are listed: those with a hit (about 1.1% of all), similar ones and a draw of the others.
MOR-DOR ag = agonists of human mu-delta opioid receptor heterodimerization | cells, OPRM1-OPRD1 heterodimerization, luminescence | activation, % at 9.3 µM | 340,000 tested, 0.3% active | AID 504326; in the data active means activation above about 18%;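 further: 0% = vehicle-treated cells and 100% = reference agonist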
Bfl-1 A1 inh = inhibitors of the anti-apoptotic protein A1, read as caspase activation | MEF A1-2A-BIM cells, Caspase-Glo 3/7 luminescence, 3 h; percent of clofoctol response, vehicle zero | caspase activation, % (no concentration beside the values) | 330,000 tested, 0.066% active | AID 2462;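 active means over half of replicate activation scores above 10%, or exactly half above 10 with the replicate mean above 10; inconclusive means replicate mean below 10 yet half the replicates above 10; inactive means over half of replicates below 10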
HTR5A inv ag = inverse agonist of human HTR5A in OPRM1-OPRD1 counter-screen | HTR5A cell line, luminescence, inverse agonism | 340,000 tested, 0.083% active | inhibition, % at 9.3 µM | P47898; in the data active means inhibition mostly above about 23%, no sharp cut-off; inactive means mostly below about 18%;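 further: 0% = cells with DMSO and 100% = no-cell wells with DMSO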
Target sequence (P47898 whole entry, looked up): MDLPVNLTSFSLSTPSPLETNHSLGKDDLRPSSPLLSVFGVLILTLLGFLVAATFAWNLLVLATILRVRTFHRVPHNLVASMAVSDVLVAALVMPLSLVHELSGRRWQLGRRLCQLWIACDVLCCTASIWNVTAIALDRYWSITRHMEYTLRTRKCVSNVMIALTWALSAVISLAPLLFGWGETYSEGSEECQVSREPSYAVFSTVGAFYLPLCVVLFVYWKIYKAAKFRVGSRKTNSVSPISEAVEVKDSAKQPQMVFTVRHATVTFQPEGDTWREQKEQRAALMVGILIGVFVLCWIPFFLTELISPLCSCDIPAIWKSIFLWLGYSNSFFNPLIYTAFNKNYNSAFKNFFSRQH
HTR5A ag = HTR5A agonism, opioid heterodimer counter-screen. 340,000 tested, 0.61% active. activation, % at 9.3 µM. HTR5A agonist assay, luminescence, cell-based. P47898; in the data active means activation mostly above about 9.5%, no sharp cut-off; inactive means mostly below about 7.6%;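 further: 0% = cells with vehicle only and 100% = reference agonist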
MOR-DOR inv ag = inverse agonists of human mu-delta opioid receptor heterodimerization; P35372+P41143; cell-based MOR-DOR heterodimer luminescence, inverse agonism; inhibition, % at 9.3 µM; 340,000 tested, 0.21% active; AID 504357; in the data active means inhibition above about 22%, passing the limit was not always enough;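 further: 0% = cells with DMSO and 100% = wells without cells with DMSO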
OPRM1-D1 inv cf = OPRM1-OPRD1 heterodimer inverse agonism, confirmation | shares compounds with MOR-DOR inv ag | cells expressing OPRM1/OPRD1 heterodimer, luminescence | inhibition, % at 9.3 µM | 580 tested, 20% active | AID 504900; in the data active means inhibition above about 32%;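 further: 0% = cells with DMSO and 100% = wells lacking cells with DMSO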
HTR5A inv ctr2 = HTR5A inverse agonism, opioid heterodimer counter-screen. shares compounds with MOR-DOR inv ag. HTR5A-expressing cells, luminescence. inhibition, % at 9.3 µM. 580 tested, under 10 active. AID 504914; call rule not given here;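 further: 0% = cells with DMSO and 100% = no-cell wells with DMSO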
* = called active by the depositor; i = inactive; ? = inconclusive; . = not tested or not shown.

SMILES | MOR-DOR ag | Bfl-1 A1 inh | HTR5A inv ag | HTR5A ag | MOR-DOR inv ag | OPRM1-D1 inv cf | HTR5A inv ctr2
CC(C)CC1Nc2ncnc(N3CCCCC3)c2N(Cc2ccc(Br)cc2)C1=O (centres undefined) | 0 | 1 | 6 | 3 | 2 | . | .
O=C(NNc1cc(Cl)cc(Cl)c1)c1cccs1 | -5 | 1 | 4 | -1 | 23 | . | .
COc1ccc(NC(=O)CSc2n[nH]c(-c3ccccn3)n2)cc1 | -3 | 0 | -2 | 1 | 16 | . | .
O=C1Nc2ccccc2C1=Nc1ccc(S(=O)(=O)Nc2nccs2)cc1 | 1 | 1 | -13 | 4 | -3 | . | .
COc1ccc(S(=O)(=O)NNc2nc(C)cc(C)n2)cc1[N+](=O)[O-] | -8 | 0 | 0 | 2 | 46* | 54* | 2
Cc1ccccc1NC(=O)Cc1nc(COC(=O)C(C)C)cs1 | -2 | -1 | 8 | 2 | 12 | . | .
COc1ccccc1NC(=O)CCC(=O)OCC(=O)c1ccc(C)c([N+](=O)[O-])c1 | -10 | 1 | 5 | 6 | 53* | -410 | -104
Cc1cccc(C(=O)c2c[nH]cc2-c2ccccc2)c1 | 2 | 1 | -9 | -3 | -9 | . | .
C#CCNC(=O)C1=C[C@@H](C2CCCCC2)[C@H](CCCO)[C@@H](OCC)O1 | -1 | 0 | -21 | 3 | 8 | . | .
CC(C)[C@H](NC(=O)c1ccccc1)C(=O)OCC(=O)c1ccc(S(=O)(=O)N2CCCCC2)cc1 | -5 | 1 | 1 | -1 | 30* | -27 | -6
COc1ccc(C2N=C(c3ccccc3)C(C)(C)N2O)cc1 (centres undefined) | -8 | 0 | -23 | -1 | 43* | 12 | 0
Cc1cccc(C(=O)NCC(c2ccco2)N(C)C)c1 (centres undefined) | 1 | 2 | 2 | -1 | -5 | . | .
O=C(Nc1ccc(NC(=O)c2ccccc2F)cn1)c1ccco1 | 0 | -5 | 8 | -1 | 1 | . | .
Cc1cc(NC(=O)c2ccc(Cl)cc2)c(C)cc1O | -2 | -2 | -10 | 4 | 10 | . | .
O=C1c2ccccc2-c2nnc(-c3ccc(F)cc3)cc21 | -16 | -9 | 4 | -1 | 81* | 21 | 2
CCCCn1c(=N)n(CC(O)COc2ccc(C)cc2)c2ccccc21 (centres undefined) | 5 | 0 | -2 | 1 | -25 | . | .
CCc1cccc(C)c1NC(=S)NCc1ccccc1 | 1 | 0 | -18 | 11 | -9 | . | .
Cc1ccc(-c2cc3c(nn2)-c2ccccc2C3=O)cc1 | -19 | -8 | -3 | 1 | 99* | -25 | -5
CCN(CC)CC(=O)c1ccc(-c2ccccc2)cc1 | -10 | 1 | 9 | -3 | 54* | -58 | 5
CC(=O)N(/N=C1\Sc2ccccc2C1=O)c1ccccc1C | -10 | 0 | 35 | -16 | 51* | -200 | -6
COc1ccc(S(=O)(=O)O/N=C2\CCSc3ccc(C)cc32)cc1 | 5 | 1 | -7 | -2 | -21 | . | .
CCCCC(=O)NC(=S)Nc1ccccc1C(=O)Nc1ccccc1 | -6 | 0 | 10 | -2 | 30* | 8 | 2
Cc1cc(C)nc(-n2nc(C)c(C3(O)C(=O)Nc4ccccc43)c2N)n1 (centres undefined) | -4 | -1 | 11 | -4 | 23* | -15 | -4
CCc1ccc(C(=O)NNc2ccc(Cl)cc2)cc1 | -8 | 0 | 6 | -7 | 39* | 14 | 1
CC1CN(C(=O)COC(=O)c2ccc(Cl)nc2)CC(C)O1 (centres undefined) | -3 | 0 | 0 | 0 | 12 | . | .
SMILES | MOR-DOR ag | Bfl-1 A1 inh | HTR5A inv ag | HTR5A ag | MOR-DOR inv ag | OPRM1-D1 inv cf | HTR5A inv ctr2
COc1ccc(NC(=S)Nc2ccccc2SC)c(OC)c1 | 0 | 0 | 2 | -5 | 1 | . | .
COc1cc2c(cc1OC)CN(C(=O)Nc1ccccc1Cl)CC2 | -2 | 0 | -2 | -1 | 10 | . | .
COc1ccc(CN(CCN(C)C)c2ccccn2)cc1 | -3 | 0 | -30 | 8 | 15 | . | .
CN(NC1OC(=O)c2ccccc21)c1ncc(Cl)cc1C(F)(F)F (centres undefined) | . | -4 | . | . | . | . | .
COc1ccc(CCNC(=O)CN(c2ccc(OC)c(OC)c2)S(=O)(=O)c2ccccc2)cc1OC | -1 | 1 | 9 | -3 | 3 | . | .
O=C(Nc1ccc(N2CCN(C(=O)c3cccs3)CC2)cc1)c1cccc(F)c1 | 2 | 0 | -13 | 4 | -14 | . | .
CCCc1cc(=O)[nH]c(-n2[nH]c3c(c2=O)CCCC3)n1 | -5 | 0 | 0 | -9 | 33* | i | 3
CCOC(=O)Cn1c(=O)oc2cc(S(=O)(=O)Nc3ccc(N(CC)CC)cc3C)ccc21 | 0 | 0 | -1 | 0 | -2 | . | .
CCOC(=O)C(OC(=O)c1sc(=S)n(C)c1C)C(C)=O (centres undefined) | -7 | 0 | 4 | -1 | 39* | 22 | 18
Cc1cc(C)cc(OCC(=O)NNC(=S)NC(=O)C2CC2)c1 | -7 | 0 | 9 | -4 | 39* | -237 | -14
CCOC(=O)C(C)Oc1ccc(OCc2ccccc2)cc1 (centres undefined) | 2 | -4 | -1 | 0 | -8 | . | .
O=C(CC1(O)C(=O)Nc2ccccc21)c1ccc(-n2cnnn2)cc1 (centres undefined) | -9 | 0 | 15 | -4 | 40* | 33* | -1
O=[N+]([O-])c1ccc(/C=N/N/C(=N/c2ccccn2)c2ccccn2)cc1 | 3 | -3 | 3 | -2 | -18 | . | .
Oc1[nH]c2ccccc2c1/C=N/N1CCCCC1 | -6 | 0 | 9 | -3 | 37* | 27 | -15
Cc1ccc(-c2ccccc2NC(=O)C2C3C=CC(C3)C2C(=O)O)o1 (centres undefined) | -6 | 0 | -7 | -2 | 34* | -39 | 1
CCOC(=O)N1CCN(C2CC(=O)N(c3ccc(Oc4ccccc4)cc3)C2=O)CC1 (centres undefined) | -1 | 0 | -13 | 8 | 6 | . | .
CNS(=O)(=O)c1cccc(C(=O)OCC(=O)c2cc3ccccc3o2)c1 | -17 | 1 | 37* | -15 | 77* | -282 | 6
CCC1=NC(c2ccc(Br)cc2)N(O)C1(C)C (centres undefined) | -6 | 1 | 3 | -1 | 33* | 25 | -7
CCn1c(N2CCN(C(=S)Nc3ccc(OC)cc3)CC2)nc2ccccc21 | -2 | 1 | -9 | 3 | 11 | . | .
O=[N+]([O-])c1ccc(Cl)c(/C=N/n2c(-c3cccnc3)n[nH]c2=S)c1 | . | -1 | . | . | . | . | .
Cc1sc(NC(=O)CCS(=O)(=O)c2ccccc2)c(C#N)c1C | -1 | 0 | -4 | 0 | 5 | . | .
CCn1nc([N+](=O)[O-])c(C(C#N)c2nc3cc(C(F)(F)F)ccc3s2)c(Cl)c1=O (centres undefined) | -6 | 0 | 1 | -1 | 31* | -4 | -73
O=C1Nc2ccccc2C1=O | -10 | -1 | -4 | -2 | 55* | 33* | 11

Source: PubChem BioAssay (several laboratories)
